Pf growth 48h – Primary qHTS for delayed death inhibitors of the malarial parasite plastid, 48 hour incubation; Potency, µM (doses to about 28.7 µM), without a hit: at the highest dose activity change, negative = inhibition, hits mostly inhibitors; P. falciparum luciferase growth in erythrocytes, 48 h; hit rate 5.9% among 310,000; further: potency means the concentration at half of the fitted maximal effect
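A one-generation exposure of luciferase-tagged malaria parasites in RPMI 1640/Albumax erythrocyte culture, 37 C and 5% CO2. Inhibition is inferred from decreased luminescence after adding detection reagent.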
Lassa entry inh – qHTS for Inhibitors of binding or entry into cells for Lassa Virus | Potency, µM (titrated, usually from 37.9 µM), without a hit: at the top dose activity change, negative = inhibition, actives largely listed as inhibitors | Lassa virus pseudotype entry inhibition, cell reporter | hit rate 1.2% among 300,000; calls by dose curve; tested in HEK293 cells; further: potency means the concentration at half of the fitted maximal effect; nearly all actives have a fitted effect of over 50% in size
HCV inh – qHTS Assay for Inhibitors of Hepatitis C Virus (HCV) | Huh7.5.1 HCVcc-Cre infection, luciferase reporter, 44 h | Potency, µM (top dose mostly 41.8 µM), without a hit: at the top dose activity change, negative = inhibition, hits mostly inhibitors | hit rate 3.4% among 340,000; further: potency means the concentration at half of the fitted maximal effect
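A cell-based infection assay in which seeded cells (1,000 per well) receive test compound after 4 h, are inoculated with HCVcc-Cre at approximately 0.5 moi, and are incubated 44 h before luminescence detection.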
Pf growth 96h – Primary qHTS for delayed death inhibitors of the malarial parasite plastid, 96 hour incubation. Potency, µM (highest dose often 28.7 µM), without a hit: top-dose activity change, negative = inhibition, actives largely listed as inhibitors. AID 504834, 2011. P. falciparum luciferase reporter growth, 96 h. hit rate 6.9% among 320,000; further: potency means the concentration at half of the fitted maximal effect
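Readout is luminescence from an integrated firefly luciferase in P. falciparum. Red cells, 2% hematocrit and 0.05% parasitemia final, were cultured with compound through two parasite generations (96 hours) at 37 C, 5% CO2.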
HCMV inh – qHTS Assay for inhibitors of the human cytomegalovirus (HCMV). activity change, negative = inhibition, % at 57.5 µM. AID 1259415, 2018. hit rate 4.5% among 410,000. HFF cells, HCMV-luciferase reporter, 72 h; active compounds read low; in the data active means activity change below about -60%; inconclusive means no clear call, values can overlap the other calls; inactive means above about -39%
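Compounds were evaluated in HFFs infected with an HCMV luciferase reporter virus (MOI 1 PFU/cell). Luciferase in lysates collected 72 h post infection served as the replication measure.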
MARV entry inh – qHTS for inhibitors of binding or entry into cells for Marburg Virus; AID 540276, 2011; Potency, µM (titrated, usually from 37.8 µM), inactives show at the top dose activity change, negative = inhibition, actives largely listed as inhibitors; Marburg virus pseudotyped entry inhibition, cell reporter; hit rate 1.8% among 300,000; calls by dose curve; tested in HEK293 cells; further: potency means the concentration at half of the fitted maximal effect
* = called active by the depositor; i = inactive; ? = inconclusive; . = no result given; [ ] = dose if it differs, or a comment. Compounds with a hit are over-represented: about 14% of the library has one in this group of screens. Unless noted, the call rests on the fitted dose curve; in most records, active means well fitted inhibition curve with a large enough effect; inconclusive means small, poorly fitted or top-dose-only effect, or another doubt; inactive means no such curve, though single readings can be large or run the other way. On the % scale 0 is the no-effect control and ±100 the full control effect.

SMILES | Pf growth 48h | Lassa entry inh | HCV inh | Pf growth 96h | HCMV inh | MARV entry inh
N/C(Cc1ccc(Cl)cc1)=N\OC(=O)c1ccccc1 | . | ? | -0.6% | 10.4µM* | 33.0 | 12.6µM*
Cc1ccc(CNC(=O)CN2Cc3ccccc3C2=O)cc1 | . | 12.0%[46.1 µM] | . | . | 23.9 | .
CCn1c(SCc2cccc(F)c2)nc2c(c1=O)SCC2 | ? | 14.8% | 12.3% | -13.6% | -60.5* | -23.0%[46.1 µM]
O=C(CSc1cn(Cc2ccccc2)c2ccccc12)NCc1ccc(F)cc1 | ? | 1.0% | 2.4%[8.37 µM] | 9.28µM* | 16.1 | 5.4%
CCCc1cc(=O)[nH]c(SCC(=O)NC(=O)c2ccccc2)n1 | 13.6% | 2.7% | 4.4% | 0.415µM* | 29.3 | 18.9%
COc1ccc(-n2nnnc2-c2cn(C)nc2C(F)(F)F)cc1 | 7.1% | -1.0% | -4.6% | 33.3% | -30.0 | ?
CN1CC(=O)N(C)c2ncn(Cc3ccccc3)c2C1=O | 26.1% | 2.2% | 0.4% | 8.28µM* | 33.9 | -10.1%
C=C1CC(COc2cc(=O)oc3ccccc23)(c2ccccc2)OC1=O (stereo not drawn) | . | -18.9% | ? | . | 216.0 | ?
CCOC(=O)Oc1c(OC)cc(C(=O)O[C@@H]2C[C@@H]3CN4CCc5c([nH]c6cc(OC)ccc56)[C@H]4C[C@@H]3[C@H](C(=O)OC)[C@H]2OC)cc1OC | 2.62µM* | . | 5.62µM* | 2.94µM* | -67.6* | .
COc1ccc(N2CCCn3c2nc2c3c(=O)n(CCc3ccccc3)c(=O)n2C)cc1 | -1.6% | ? | 13.5% | ? | -37.8 | -4.0%
O=C(N/N=C/c1ccc([N+](=O)[O-])o1)C1CC1 | 0.0% | ? | ? | 4.15µM* | 12.2 | ?
CC(=O)c1c(C(C)=O)c(C)n(-c2cccc([N+](=O)[O-])c2)c1C | -3.8% | 19.8% | -7.9% | 9.28µM* | -15.4 | 32.0%
COc1ccc(-c2c([C@H]3[C@H]4C=CC[C@@H](C)[C@@H]4C(=O)N3Cc3ccccc3)ccc3ccccc23)cc1OC | 2.33µM* | . | ? | 2.94µM* | -83.6* | .
CCCn1c(CN(Cc2ccccc2)Cc2ccccc2)nc2c1c(=O)n(C)c(=O)n2C | ? | -15.6% | 7.94µM* | 9.28µM* | . | ?
CC(C)(C)c1ccc(S(=O)(=O)Nc2ccc(Cc3ccncc3)cc2)cc1 | ? | 10µM* | ? | ? | ? | ?
Cc1cc(C(=O)N/N=C/c2ccc([N+](=O)[O-])o2)c(C)o1 | 3.7µM* | . | ? | 3.29µM* | -60.7* | .
Cc1cccc(Cc2c(C)nc3nc(SCC(=O)NCc4ccc(F)cc4)nn3c2C)c1 | . | -13.9%[46.1 µM] | . | . | 2.7 | -7.6%[46.1 µM]
COc1ccccc1-c1nnc2n1N=C(C(C)(C)C)CS2 | ? | -0.8% | 5.3% | 0.0% | 9.1 | -19.2%
Clc1cccc(Nc2c3c(nc4ncnn24)CCC3)c1 | 9.28µM* | -5.1% | ? | -28.8% | -1.7 | 10.3%
COc1ccc(NS(=O)(=O)c2ccc(C)c(C(=O)NC3CCN(Cc4ccccc4)CC3)c2)cc1 | 10.4µM* | -22.1% | . | 7.38µM* | ? | ?
CC1C(OC(=O)CCC(=O)NC(C)(C)CO)O[C@H]2OC3(C)CC[C@H]4[C@H](C)CCC1C24OO3 (stereo partly drawn) | ? | ? | ? | ? | -8.9 | ?
CCCCC1Cc2[nH][nH]c(=O)c2C(c2ccc(F)cc2)O1 (stereo not drawn) | . | . | . | . | -2.9 | .
Cc1noc(C)c1CN(C(=S)NC1CC2CCC1C2)c1ccccc1 (stereo not drawn) | 11.7µM* | -13.9% | -34.9% | -29.2% | -7.1 | ?
N#CC(c1cccc([N+](=O)[O-])c1)C(CC(=O)c1ccccc1)c1ccccc1 (stereo not drawn) | . | . | . | . | -31.5 | .
CCOC(=O)[C@H]1[C@H]2COc3ccc(Cl)cc3[C@@H]2N2C(=O)CN(Cc3ccccc3)C(=O)[C@@]12C | ? | . | ? | 5.86µM* | 11.6 | .
SMILES | Pf growth 48h | Lassa entry inh | HCV inh | Pf growth 96h | HCMV inh | MARV entry inh
COc1ccc(C2CC=C(C(C)=O)CN2S(=O)(=O)c2ccc(C)cc2)cc1 (stereo not drawn) | . | . | . | . | -20.8 | .
CCS(=O)(=O)c1nc(S(=O)(=O)c2ccc(Cl)cc2)c(N2CCC(C(N)=O)CC2)s1 | -6.3% | . | -9.0% | 2.6% | ? | .
CCOC(=O)C1=CCN(S(=O)(=O)c2ccccc2F)C1c1ccc(Br)cc1 (stereo not drawn) | . | . | . | . | -16.2 | .
COc1ccc(NC(=O)C2CCN(S(=O)(=O)c3ccc4[nH]c(=O)ccc4c3)CC2)c(OC)c1 | . | -5.2%[46.1 µM] | . | . | 7.1 | .
CN(C)/C=C/C(=O)c1ccc([N+](=O)[O-])c(CS(=O)(=O)c2ccccc2)c1 | -10.4% | 9.0%[46.1 µM] | 0.7% | -6.1% | -98.2* | -2.4%[46.1 µM]
O=P(O)(O)OP(=O)(O)O | 3.79µM* | . | . | ? | . | .
COc1ccc(C(=Cc2cc(OC)c(OC)cc2[N+](=O)[O-])C(=O)O)cc1 | . | -3.4% | -20.1% | . | -99.0* | -0.2%
O=c1[nH]c2ccccc2cc1CN(Cc1cccnc1)S(=O)(=O)c1ccc([N+](=O)[O-])cc1 | ? | . | 0.8% | 4.65µM* | ? | .
N#Cc1ccccc1CN1CCN(c2ncc(C(=O)NCc3ccco3)s2)C1=O | . | . | . | . | -24.0 | .
COc1ccc(CN2CCNC(=O)C2CC(=O)NC2CCCCCCC2)cc1OC (stereo not drawn) | 11.7µM* | 8.1%[46.1 µM] | 4.3% | -7.5% | ? | -26.5%[46.1 µM]
CC(=O)Nc1ccccc1-c1nc2ccccc2n(C(C)C(=O)Nc2cccc(C)c2C)c1=O (stereo not drawn) | . | 1.1%[46.1 µM] | . | . | 8.8 | -1.1%[46.1 µM]
Cc1cccc(CSc2ncc(CO)n2Cc2ccc(F)cc2)c1 | . | 13.6%[46.1 µM] | . | . | -37.8 | .
COC(CNC(=O)C1CCN(C(=O)c2cc3oc(C)cc3n2Cc2c(F)cccc2Cl)CC1)OC | ? | ? | -1.6% | -0.6% | -67.2* | ?
COc1ccc(-c2cc3ccc(O)c(CN4CCOCC4)c3oc2=O)cc1OC | . | 12.1%[46.1 µM] | . | . | 16.1 | .
CC(C)Cn1c(-c2csc3c2CCCC3)n[nH]c1=S | 11.7µM* | 4.4% | 1.6% | ? | 35.0 | -5.8%
COc1ccc(-n2c(O)c(C(C)=NCc3ccco3)c(=O)[nH]c2=O)cc1 | -2.5% | ? | -1.7% | ? | 4.7 | 24.9%
COc1ccccc1NC(=O)CC12CC3CC(CC(Br)(C3)C1)C2 | -1.0% | 9.6% | -1.7% | 22.2% | -31.9 | 14.9%[46.1 µM]
Cc1cccc(N2CCN(c3cccc(C)c3)C2c2cccnc2)c1 | 1.85µM* | 16.5% | ? | -23.6% | -8.2 | -2.7%
N#CCCN(C(=S)NC(=O)C1CCCCC1)c1ccccc1F | . | 0.0%[46.1 µM] | 5.9% | . | 10.2 | -20.4%[46.1 µM]
COc1ccc(-n2c(/C=C3\C(=O)Nc4ccccc43)nc3ccccc3c2=O)cc1 | 8.7% | ? | -6.0% | i | -63.5* | ?
OCCN1CCN(c2nccn3ccnc23)CC1 | . | . | . | . | 5.9 | .
